# Hits are enriched below; roughly 27% of the tested compounds scored in any of these assays.
# CYP2C19 inh: inhibitors of human CYP2C19. CYP2C19 Supersomes, luciferin-H EGE luminescence, 30 min. P33261. hit rate 21% among 96,000. inhibition, % at 5 µM;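 active means CYP2C19 inhibition above a set limit at 5 µM in the primary screen, cut at about 50% in these data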;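 further: plate controls were negative control wells for no effect and 2.5 mM tranylcypromine positive control for full effect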
# Target sequence (P33261 whole entry, looked up): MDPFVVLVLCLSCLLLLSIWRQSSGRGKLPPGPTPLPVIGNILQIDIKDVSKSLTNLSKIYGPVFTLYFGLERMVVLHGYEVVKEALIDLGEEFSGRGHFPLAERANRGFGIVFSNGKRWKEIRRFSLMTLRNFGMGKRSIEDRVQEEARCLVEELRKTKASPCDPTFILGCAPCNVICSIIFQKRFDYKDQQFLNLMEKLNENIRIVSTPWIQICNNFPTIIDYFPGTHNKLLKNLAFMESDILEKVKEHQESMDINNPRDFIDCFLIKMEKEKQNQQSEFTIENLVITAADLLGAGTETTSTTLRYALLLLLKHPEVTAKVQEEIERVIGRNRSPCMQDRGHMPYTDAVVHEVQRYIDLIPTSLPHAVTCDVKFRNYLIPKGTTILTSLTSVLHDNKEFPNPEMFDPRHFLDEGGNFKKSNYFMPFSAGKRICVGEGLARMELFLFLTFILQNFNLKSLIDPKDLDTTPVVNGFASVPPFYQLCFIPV
# CYP2C9 inh: inhibitors of human CYP2C9; inhibition, % at 5 µM; P11712; CYP2C9 Supersomes, luciferin-H conversion, luminescence; hit rate 20% among 96,000;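 active means blocking of liver enzyme CYP2C9 beyond about 50% at 5 µM, limit read from the data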
# CYP2C9 act: increases human cytochrome P450 2C9 activity; P11712; recombinant CYP2C9, luciferin-H conversion, luminescence; active compounds read high; factor 1 = untreated enzyme, 0 = blocked; activation factor at 5 µM; hit rate 1.4% among 96,000; AID 1024;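 active means activation factor of 2 or more for CYP2C9 at a 5 µM dose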;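 further: 0 = sulfaphenazole-blocked wells and 1 = vehicle-only wells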
# Cav32 inh: blocks human Cav3.2 T-type calcium channel | O95180 | Cav3.2-expressing cells, Fluo-4 calcium fluorescence FDSS; active compounds read low | B-score at 10 µM | hit rate 4% among 100,000 | AID 449739;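 active means single-dose well whose peak fluorescence ratio is a statistical outlier from its plate by either plate-standardised score or position-corrected B-score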
# CYP2C19 act: increases human CYP2C19 enzyme activity; P33261; recombinant CYP2C19, luciferin-H EGE luminescence; active compounds read high; 0 = fully inhibited enzyme, 1 = untreated enzyme; activation factor at 5 µM; 96,000 tested, under 10 active; AID 1025;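 active means activation factor of at least 2 at 5 µM in the primary screen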;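 further: 0 = wells with 2.5 mM tranylcypromine and 1 = vehicle-only wells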
# Numbers without * were called inactive; . = no result shown.
SMILES,CYP2C19 inh,CYP2C9 inh,CYP2C9 act,Cav32 inh,CYP2C19 act
CNc1nc(Oc2ccc(=O)n(C)n2)nc(N2CCOCC2)n1,-10.0,-5.7,1.1,0.448,1.1
CCOc1cc2c(C#N)c(N3CCCCC3)nc(N)c2c(N)n1,62.1*,90.5*,0.1,0.88,0.4
Cc1cccc(N2CCN(C(=O)C3CCN(S(=O)(=O)c4cccc5nsnc45)CC3)CC2C)c1 (stereo not drawn),33.6,16.7,0.8,-3.36*,0.7
O=C(NCc1ccncc1)Nc1ccc(F)cc1,92.2*,79.4*,0.2,0.302,0.1
CCCc1cc(C(=O)NCc2cccs2)no1,74.1*,32.5,0.7,0.334,0.3
COc1cc(S(=O)(=O)NC2CCCCC2)ccc1Cl,.,.,.,0.343,.
Cc1ccc(NS(=O)(=O)c2ccc(CCC(=O)N3CCOCC3)cc2)cc1,18.7,12.2,0.9,0.0436,0.8
COc1ccc(CNC(=O)C(NS(=O)(=O)c2ccc3c(c2)CCCN3C(C)=O)C(C)C)cc1 (stereo not drawn),-0.6,8.2,0.9,0.482,1
COc1ccc(N/C(N)=N/c2nc(CSc3ccc(Cl)cc3)cc(=O)[nH]2)cc1,66.1*,49.0,0.5,-0.00528,0.3
O=C(CCS(=O)(=O)c1ccc(Br)s1)NC1CCCC1,0.8,-21.5,1.2,1.02,1
Nc1nc2c(ncn2COC(CO)CO)c(=O)[nH]1,.,.,.,-0.541,.
O=C(NCC(c1cccnc1)N1CCN(c2ccccc2)CC1)OCc1ccccc1 (stereo not drawn),.,.,.,-0.632,.
O=C(CSc1nc(-c2cccs2)cc(C(F)(F)F)n1)NCCCn1ccnc1,.,.,.,0.245,.
N#Cc1c(SCC(=O)O)nc(-c2ccccc2)c2c1CCCC2,-0.2,29.1,0.7,3.34,1
Nc1nc(SCC(=O)NCCC(c2ccccc2)c2ccccc2)n[nH]1,95.6*,70.8*,0.3,0.0261,0
CCn1cc(S(=O)(=O)CC(=O)Nc2ccc3c(c2)OCCO3)c2ccccc21,36.5,69.6*,0.3,-0.999,0.6
Cc1onc(-c2c(Cl)cccc2Cl)c1C(=O)N/N=C(\N)COc1ccc(Cl)cc1,-2.0,85.8*,0.1,-4.97*,1
Nc1cccc(C(=O)Nc2ccco2)c1,97.9*,79.1*,0.2,0.422,0
COC(=O)c1ccc(NC(=O)C(=O)N2CCCC2)cc1,15.2,20.6,0.8,-0.304,0.8
COc1ccc2c(c1)O[C@@H](c1cccc(C(F)(F)F)c1)[C@H](OC(=O)N[C@H]1CCCc3ccccc31)C2=O,.,.,.,-0.644,.
Cn1cnnc1SC(C(=O)Nc1cc(Cl)cc(Cl)c1)c1ccccc1 (stereo not drawn),-11.7,18.0,0.8,-0.483,1.1
Cc1cccc(N2C(=O)N(c3ccccc3C)C3CS(=O)(=O)CC32)c1 (stereo not drawn),27.4,12.1,0.9,-0.0599,0.7
COc1cc(C(=O)NCC(=O)n2nc(C)cc2C)cc(OC)c1OC,-8.5,-27.3,1.3,-0.286,1.1
O=C(COC(=O)c1cn(-c2ccccc2)nc1-c1ccccc1)c1cccc([N+](=O)[O-])c1,15.2,41.8,0.6,-1.14,0.8
COc1ccc(-c2oc3ncn(CCN4CCOCC4)c(=N)c3c2-c2ccc(OC)cc2)cc1,62.8*,13.3,0.9,-0.449,0.4
SMILES,CYP2C19 inh,CYP2C9 inh,CYP2C9 act,Cav32 inh,CYP2C19 act
CCC(=O)Nc1ccccc1C(=O)OCc1ccc(C(=O)c2ccccc2)cc1,42.5,61.8*,0.4,-3.81,0.6
Cc1ccc(C(=O)NNC(=O)CSc2nnc(-c3ccncc3)n2-c2ccc(C)cc2)cc1,37.9,41.7,0.6,0.111,0.6
OC(COc1ccc2c(c1)OCO2)CN1CCc2ccccc2C1 (stereo not drawn),42.6,8.0,0.9,-0.578,0.6
Cc1sc(NC(=O)CSc2nnc(COc3ccc(Cl)cc3)n2C)c(C#N)c1C,-1.4,21.6,0.8,0.0217,1
CN1C2=NCCN2C(=O)c2ccccc21,6.4,-10.3,1.1,1.01,0.9
N#Cc1nc(COc2ccccc2)oc1N1CCCCC1,49.6,34.3,0.7,-5.96*,0.5
COc1ccc(N(Cc2ccccc2)C(=O)CSc2nnc(Cn3nnc4ccccc43)o2)cc1,42.0,74.0*,0.3,-5.81*,0.6
Cc1cc(C(=O)N2CCN(C(c3ccccc3)c3ccccc3)CC2)on1,69.4*,77.3*,0.2,.,0.3
Cc1cc(Cl)ccc1OC(C)C(=O)Nc1ccccc1N1CCOCC1 (stereo not drawn),90.0*,96.9*,0,.,0.1
c1cc2nncn2nc1N1CCCC1,52.8*,-0.7,1,0.886,0.5
CCn1c(C)nc2cc(C(=O)OC(C(F)(F)C(F)F)C(F)(F)C(F)F)ccc21,48.3,53.9*,0.5,.,0.5
Cn1c(CCCCCN)nc2ccccc21,22.6,63.3*,0.4,0.143,0.8
O=C(OCCNC(=O)c1cc2ccccc2oc1=O)c1cccnc1,9.6,7.5,0.9,0.211,0.9
Cc1nn(Cc2ccc(F)cc2)c(C)c1NC(=O)c1cnn2c1NC(c1ccccc1)CC2C(F)(F)F (stereo not drawn),31.9,66.9*,0.3,-0.838,0.7
CC(C)C(C)(C#N)NC(=O)CSc1nnc(-c2ccccc2)o1 (stereo not drawn),67.8*,9.4,0.9,-0.201,0.3
COCCNC(=O)c1onc(CSc2ccncc2)c1C(=O)NCCOC,.,.,.,0.267,.
CC1(C)CC(NC(=O)c2coc(=O)c(Br)c2)CC(C)(C)N1,0.5,12.8,0.9,1.21,1
COc1ccc(S(=O)(=O)N2CCCC2C(=O)Nc2nnc(-c3cccnc3)s2)cc1 (stereo not drawn),98.9*,5.5,0.9,-0.0336,0
CN(C)c1ccc(C2CC(=O)NC3=C2C(=O)CC(C)(C)C3)cc1 (stereo not drawn),61.4*,7.8,0.9,0.58,0.4
Cc1ccccc1CN1CCN(CC(=O)NCc2ccccc2)C1=O,12.1,30.4,0.7,0.785,0.9
CCCCSc1nc2sc3c(c2c(=O)[nH]1)CCC3,-1.2,11.9,0.9,0.061,1
CCN(C(=O)CN1CCN(c2ccccc2)CC1)c1c(N)n(Cc2ccccc2)c(=O)[nH]c1=O,2.0,-3.3,1,0.434,1
NC(=O)C1CCN(C2CC(=O)N(c3ccc(F)c(Cl)c3)C2=O)CC1 (stereo not drawn),-3.2,8.2,0.9,0.485,1
CCOC(=O)Cc1nc2ccccc2[nH]1,11.4,-13.0,1.1,-0.561,0.9
CC(C)(C)C(=O)Cn1ncc(NC2CC2)c(Br)c1=O,62.5*,-13.5,1.1,0.0386,0.4
